Our source for the outcome and AC50 values is PubChem BioAssay (EPA / NIEHS).

Read-out in assay [1]: Tumor necrosis factor receptor superfamily member 6 (Homo sapiens) (UniProt P25445)
As to the kind of experiment: LTEA_HepaRG_FAS: Life Technologies and Expression Analysis (LTEA) Assay for Fas cell surface death receptor (FAS) using HepaRG (AID 2283447). The settings on record: mRNA level, 48 h; actives raise or lower the signal. The procedure, abridged:
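Differentiated HepaRG cells in serum-free induction medium were exposed 48 h to 8 half-log concentrations up to 100 uM in 0.5% DMSO, in duplicate. FAS mRNA was measured by qRT-PCR normalised to ACTB, GAPDH and POLR2A; bidirectional fit versus DMSO.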

Read-out in assay [2]: Fatty acid synthase (Homo sapiens) (UniProt P49327)
Briefly: LTEA_HepaRG_FASN: Life Technologies and Expression Analysis (LTEA) Assay for Fatty Acid Synthase (FASN) using HepaRG (AID 2283448).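 On AC50: differentiated human HepaRG liver cells in serum-free induction medium.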 The settings on record: mRNA level, 48 h; actives raise or lower the signal. The procedure, abridged: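 Cells were plated, cultured 48 h, switched to serum-free induction medium, then dosed in duplicate (max 100 uM, half-log dilutions, 0.5% DMSO) for 48 h. RNA was then isolated and FASN quantified by qRT-PCR.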

Read-out in assay [3]: Cyclin D2 (CCND2), CCND2 (gene 894)
Briefly: LTEA_HepaRG_CCND2: Life Technologies and Expression Analysis (LTEA) Assay for Cyclin D2 (CCND2) using HepaRG (AID 2283449).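 Further: CCND2 transcript measured by TaqMan qRT-PCR and normalised to three housekeeping genes.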 The following applies: mRNA level, 48 h; actives raise or lower the signal. The procedure, abridged:
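HepaRG, 48 h dosing, 8-pt half-log curve from 100 uM, 0.5% DMSO; duplicate wells. Readout: CCND2 transcript by microfluidic qRT-PCR, housekeeping-normalised; bidirectional fit vs DMSO baseline.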

Read-out in assay [4]: Cyclin Dependent Kinase Inhibitor 1A (CDKN1A), CDKN1A (gene 1026)
As to the kind of experiment: LTEA_HepaRG_CDKN1A: Life Technologies and Expression Analysis (LTEA) Assay for Cyclin Dependent Kinase Inhibitor 1A (CDKN1A) using HepaRG (AID 2283450). The settings on record: mRNA level, 48 h; actives raise or lower the signal. The procedure, abridged:
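Read-out is CDKN1A mRNA by TaqMan qRT-PCR, normalized to three housekeeping genes and fitted in both directions against the DMSO baseline. Human HepaRG cells were treated 48 h with test chemicals up to 100 uM in half-log steps, 0.5% DMSO.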

Read-out in assay [5]: catalase (CAT), CAT (gene 847)
Briefly: LTEA_HepaRG_CAT: Life Technologies and Expression Analysis (LTEA) Assay for catalase (CAT) using HepaRG (AID 2283452). The following applies: mRNA level, 48 h; actives raise or lower the signal. The procedure, abridged:
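HepaRG cells in serum-free induction medium, 0.5% DMSO vehicle, exposed 48 h in duplicate over 8 half-log concentrations from 100 uM. CAT mRNA measured by qRT-PCR, normalized to ACTB, GAPDH, POLR2A; bidirectional fit versus DMSO.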

Read-out in assay [6]: flavin-containing dimethylaniline monooxygenases 3 (FMO3), FMO3 (gene 2328)
Briefly: LTEA_HepaRG_FMO3: Life Technologies and Expression Analysis (LTEA) Assay for flavin-containing dimethylaniline monooxygenases 3 (FMO3) using HepaRG (AID 2283453).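 On AC50: differentiated human HepaRG liver cells in serum-free induction medium.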 The following applies: mRNA level, 48 h; actives raise or lower the signal. The procedure, abridged: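 FMO3 transcript quantified by TaqMan qRT-PCR against three housekeeping genes after 48 h chemical exposure of HepaRG cells. Eight-point half-log series, top 100 uM, 0.5% DMSO vehicle; phenobarbital 1mM induction control; up- or down-regulation fitted.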

Read-out in assay [7]: Forkhead box O1 (FOXO1), FOXO1 (gene 2308)
As to the kind of experiment: LTEA_HepaRG_FOXO1: Life Technologies and Expression Analysis (LTEA) Assay for Forkhead box O1 (FOXO1) using HepaRG (AID 2283456). The settings on record: mRNA level, 48 h; actives raise or lower the signal. The procedure, abridged: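 HepaRG, 48 h exposure, 8-pt half-log series from 100 uM in 0.5% DMSO, duplicates; Fluidigm qRT-PCR mRNA, housekeeping-normalised; bidirectional fit vs DMSO baseline.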

Read-out in assay [8]: growth arrest and DNA damage 45 (GADD45A), GADD45A (gene 1647)
As to the kind of experiment: LTEA_HepaRG_GADD45A: Life Technologies and Expression Analysis (LTEA) Assay for growth arrest and DNA damage 45 (GADD45A) using HepaRG (AID 2283458). The settings on record: mRNA level, 48 h; actives raise or lower the signal. The procedure, abridged:
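Transcript induction or loss, quantified by TaqMan qRT-PCR against three housekeeping genes, is the read-out. HepaRG cells received chemicals for 48 h across eight half-log concentrations from 100 uM in 0.5% DMSO; gain and loss fitted relative to DMSO.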

Read-out in assay [9]: Forkhead box O3 (FOXO3), FOXO3 (gene 2309)
Briefly: LTEA_HepaRG_FOXO3: Life Technologies and Expression Analysis (LTEA) Assay for Forkhead box O3 (FOXO3) using HepaRG (AID 2283459). The settings on record: mRNA level, 48 h; actives raise or lower the signal. The procedure, abridged: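 qRT-PCR readout of FOXO3 transcript, normalized to three housekeeping genes (ACTB, GAPDH, POLR2A); gain or loss fitted against 0.5% DMSO vehicle. HepaRG cells, 48 h chemical exposure, 8-point half-log series, top 100 uM.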

Read-out in assay [10]: ABC Transporter (ABCB1), ABCB1 (gene 5243)
Briefly: LTEA_HepaRG_ABCB1: Life Technologies and Expression Analysis (LTEA) Assay for ABC Transporter (ABCB1) using HepaRG (AID 2283460). The following applies: mRNA level, 48 h; actives raise or lower the signal. The procedure, abridged: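 HepaRG, 48 h exposure, 8-pt half-log series from 100 uM, 0.5% DMSO vehicle, duplicates. Readout: ABCB1 transcript by Fluidigm TaqMan qRT-PCR, housekeeping-normalized; bidirectional curve fit vs DMSO baseline.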

Read-out in assay [11]: Cyclin D1 (CCND1), CCND1 (gene 595)
Briefly: LTEA_HepaRG_CCND1: Life Technologies and Expression Analysis (LTEA) Assay for Cyclin D1 (CCND1) using HepaRG (AID 2283451).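 On AC50: differentiated human HepaRG liver cells in serum-free induction medium.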 The settings on record: mRNA level, 48 h; actives raise or lower the signal. The procedure, abridged: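 HepaRG plated 48 h, medium switched to serum-free induction medium, chemicals added in duplicate (top 100 uM, half-log steps, 0.5% DMSO) for 48 h, cells lysed, RNA measured by TaqMan qRT-PCR.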

Read-out in assay [12]: CFLAR gene, CFLAR (gene 8837)
As to the kind of experiment: LTEA_HepaRG_CFLAR: Life Technologies and Expression Analysis (LTEA) Assay for CFLAR gene using HepaRG (AID 2283455). The following applies: mRNA level, 48 h; actives raise or lower the signal. The procedure, abridged: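 qRT-PCR read-out (Fluidigm/TaqMan) of CFLAR mRNA, normalized to three housekeeping genes, in differentiated human HepaRG cells after 48 h chemical exposure; 8-point half-log series from 100 uM in 0.5% DMSO; bidirectional curve fitting versus DMSO.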

Assay [13] in a line: CEETOX_H295R_CORTIC: CeeTox H295R High-throughput Steroidogenesis Assay for Corticosterone (CORTIC) (AID 2283437).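 Further: corticosterone secreted into medium quantified by mass spectrometry.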 The settings on record: actives raise or lower the signal. The procedure, abridged:
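48 h forskolin (10 uM) prestim, then 48 h chemical exposure, final DMSO 0.1%. Readout: corticosterone in medium by LC-MS/MS after MTBE extraction. Gain/loss fit vs DMSO; MTT viability in same wells.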

Assay [14] is described as follows: CEETOX_H295R_CORTISOL: CeeTox H295R High-throughput Steroidogenesis Assay for Cortisol (AID 2283438). The following applies: actives raise or lower the signal. The procedure, abridged:
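Cortisol synthesis by H295R cells is measured 48 h after chemical dosing, following a 48 h stimulation with 10 uM forskolin. Hormone is extracted and quantified by HPLC-MS/MS, and activity is fitted bidirectionally against the DMSO control.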

Assay [15] can be described thus: CEETOX_H295R_DOC: CeeTox H295R High-throughput Steroidogenesis Assay for DOC (AID 2283439). The following applies: actives raise or lower the signal. The procedure, abridged: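 Steps: seed H295R, adhere overnight; 10 uM forskolin 48 h; replace with chemical medium (0.1% DMSO) 48 h; collect medium, MTBE extraction, HPLC-MS/MS for DOC. Viability then checked by MTT; cytotoxic chemicals diluted until viability ≥70%.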

The nature of assay [16]: CEETOX_H295R_PROG: CeeTox H295R High-throughput Steroidogenesis Assay for Progesterone (PROG) (AID 2283442). The following applies: actives raise or lower the signal. The procedure, abridged:
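Steps: seed H295R cells and let them adhere overnight; prime 48 h with 10 uM forskolin; dose with compound in DMSO at 0.1% final for 48 h; extract medium steroids with MTBE; measure progesterone by LC-MS/MS. MTT viability was run in the same wells.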

Read-out in assay [17]: Cytochrome P450 (CYP1A1), CYP1A1 (gene 1543)
Briefly: LTEA_HepaRG_CYP1A1: Life Technologies and Expression Analysis (LTEA) Assay for Cytochrome P450 (CYP1A1) using HepaRG (AID 2283454). The following applies: mRNA level, 48 h; actives raise or lower the signal. The procedure, abridged: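 HepaRG, 48 h post-plating switched to serum-free induction medium; 8-pt conc-response (top 100 uM, half-log, 0.5% DMSO), duplicates, 48 h. Lysis in RLT, TaqMan qRT-PCR for CYP1A1; gain or loss vs DMSO.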

A short description of assay [18]: CEETOX_H295R_ESTRADIOL: CeeTox H295R High-throughput Steroidogenesis Assay for Estradiol (AID 2283440).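 Further: estradiol secreted into medium quantified by LC-MS/MS after dansyl derivatisation.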 The following applies: actives raise or lower the signal. The procedure, abridged: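 Estradiol secreted into the medium was measured by tandem mass spectrometry after liquid-liquid extraction and dansylation. Human H295R cells had been forskolin-primed (10 uM, 48 h) before a 48 h chemical exposure with 0.1% DMSO.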

The nature of assay [19]: CEETOX_H295R_ESTRONE: CeeTox H295R High-throughput Steroidogenesis Assay for Estrone (AID 2283441). The settings on record: actives raise or lower the signal. The procedure, abridged:
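Estrone secreted into medium quantified by LC-MS/MS after dansyl chloride derivatization, following 48 h chemical exposure (0.1% DMSO final) of forskolin-prestimulated (10 uM, 48 h) H295R cells; gain or loss fitted against DMSO; MTT viability in same wells.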

Assay [20] is described as follows: CEETOX_H295R_TESTO: CeeTox H295R High-throughput Steroidogenesis Assay for Testosterone (TESTO) (AID 2283457). The following applies: actives raise or lower the signal. The procedure, abridged:
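H295R, passage ≤10, 48 h dosing; media extracted with MTBE → HPLC-MS/MS for testosterone; 7-pt standard curve sets LLOQ/ULOQ; bidirectional fit vs DMSO; MTT viability same wells.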

Each structure is given as a SMILES string. Calls of active or inactive are those of the source. How the source made its calls: active means hit-call score of the fitted dose curve at least 0.9, where 1 is the maximum; inactive means score below 0.9.

Chain of Fatty acid synthase (Homo sapiens) (P49327 whole entry, looked up): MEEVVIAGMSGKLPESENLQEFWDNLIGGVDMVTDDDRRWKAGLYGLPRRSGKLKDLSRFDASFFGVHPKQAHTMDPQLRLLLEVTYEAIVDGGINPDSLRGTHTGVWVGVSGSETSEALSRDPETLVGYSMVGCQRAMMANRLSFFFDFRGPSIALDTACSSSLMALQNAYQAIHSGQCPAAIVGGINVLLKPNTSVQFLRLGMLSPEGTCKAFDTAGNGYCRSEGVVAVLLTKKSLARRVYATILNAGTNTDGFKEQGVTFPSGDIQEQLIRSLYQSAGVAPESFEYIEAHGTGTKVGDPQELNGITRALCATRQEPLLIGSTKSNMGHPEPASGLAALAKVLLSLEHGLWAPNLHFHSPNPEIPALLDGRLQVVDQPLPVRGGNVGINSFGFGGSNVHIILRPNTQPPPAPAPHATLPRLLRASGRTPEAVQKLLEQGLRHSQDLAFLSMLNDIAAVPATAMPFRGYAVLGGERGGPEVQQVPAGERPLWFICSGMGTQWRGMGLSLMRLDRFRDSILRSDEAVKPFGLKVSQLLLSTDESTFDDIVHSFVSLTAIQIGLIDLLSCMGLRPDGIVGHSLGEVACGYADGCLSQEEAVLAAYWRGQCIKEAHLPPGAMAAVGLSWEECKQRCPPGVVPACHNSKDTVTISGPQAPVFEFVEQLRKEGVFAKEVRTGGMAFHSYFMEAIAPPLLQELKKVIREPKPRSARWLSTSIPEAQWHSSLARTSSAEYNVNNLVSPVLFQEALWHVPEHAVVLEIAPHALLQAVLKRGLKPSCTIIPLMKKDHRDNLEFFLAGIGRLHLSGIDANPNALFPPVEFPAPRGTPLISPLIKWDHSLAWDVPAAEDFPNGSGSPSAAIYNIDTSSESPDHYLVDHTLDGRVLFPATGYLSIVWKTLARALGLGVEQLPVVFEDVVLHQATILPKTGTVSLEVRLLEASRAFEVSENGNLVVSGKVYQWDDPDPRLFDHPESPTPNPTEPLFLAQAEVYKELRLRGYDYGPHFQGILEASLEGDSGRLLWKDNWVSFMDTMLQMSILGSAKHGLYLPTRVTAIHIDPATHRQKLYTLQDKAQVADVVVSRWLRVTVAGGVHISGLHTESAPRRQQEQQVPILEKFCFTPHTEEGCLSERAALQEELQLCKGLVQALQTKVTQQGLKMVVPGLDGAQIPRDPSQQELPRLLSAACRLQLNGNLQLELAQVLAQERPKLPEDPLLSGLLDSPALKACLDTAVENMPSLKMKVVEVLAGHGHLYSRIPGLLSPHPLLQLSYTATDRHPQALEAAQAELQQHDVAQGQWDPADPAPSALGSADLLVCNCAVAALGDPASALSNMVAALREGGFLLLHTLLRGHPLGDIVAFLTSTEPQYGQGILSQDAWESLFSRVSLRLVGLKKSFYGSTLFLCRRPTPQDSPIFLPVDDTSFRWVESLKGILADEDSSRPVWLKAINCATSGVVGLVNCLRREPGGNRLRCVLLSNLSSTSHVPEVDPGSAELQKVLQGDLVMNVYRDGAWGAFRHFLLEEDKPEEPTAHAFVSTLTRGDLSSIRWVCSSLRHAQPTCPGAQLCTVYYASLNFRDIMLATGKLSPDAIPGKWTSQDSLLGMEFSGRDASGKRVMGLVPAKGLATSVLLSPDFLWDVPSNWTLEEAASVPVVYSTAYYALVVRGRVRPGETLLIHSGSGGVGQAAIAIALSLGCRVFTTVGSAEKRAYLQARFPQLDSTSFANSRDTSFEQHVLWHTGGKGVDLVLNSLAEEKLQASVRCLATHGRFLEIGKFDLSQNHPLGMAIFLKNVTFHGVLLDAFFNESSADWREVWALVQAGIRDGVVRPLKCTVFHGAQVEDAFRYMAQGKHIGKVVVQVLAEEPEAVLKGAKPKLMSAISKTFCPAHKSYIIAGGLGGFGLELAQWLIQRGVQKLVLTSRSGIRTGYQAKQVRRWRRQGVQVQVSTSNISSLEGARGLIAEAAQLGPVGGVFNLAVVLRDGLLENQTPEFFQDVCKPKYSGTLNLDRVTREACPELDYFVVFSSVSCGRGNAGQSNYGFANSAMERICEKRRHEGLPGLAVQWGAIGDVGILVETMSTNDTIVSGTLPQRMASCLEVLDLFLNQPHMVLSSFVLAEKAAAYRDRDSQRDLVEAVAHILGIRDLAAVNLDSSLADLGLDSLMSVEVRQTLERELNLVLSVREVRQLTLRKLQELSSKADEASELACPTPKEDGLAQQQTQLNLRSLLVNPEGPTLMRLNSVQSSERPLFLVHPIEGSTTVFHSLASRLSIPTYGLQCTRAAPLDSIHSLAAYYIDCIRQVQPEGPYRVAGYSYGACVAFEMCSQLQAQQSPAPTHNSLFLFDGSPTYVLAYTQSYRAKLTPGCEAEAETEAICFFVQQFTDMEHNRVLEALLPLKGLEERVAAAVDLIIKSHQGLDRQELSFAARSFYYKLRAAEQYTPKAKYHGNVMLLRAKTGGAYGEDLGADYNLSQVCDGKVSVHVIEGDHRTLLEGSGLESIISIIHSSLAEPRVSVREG

For `O=C(O)c1cccc(C(=O)O)c1`, the compound was classed as inactive in [1], in [2], in [3], in assay [4], in assay [5] and in assay [6]. Also, the compound was classed as inactive in assay [7], in assay [8], in [9] and in [10].
Take `CCCCCCCCCC`: the outcome in assay [1], in assay [2], in assay [3], in assay [4], in [11] and in [5] was inactive. The outcome in assay [6], in [12], in [7], in assay [8], in [9] and in assay [10] was inactive.
As to `Nc1ccn([C@@H]2O[C@H](CO)[C@@H](O)[C@@H]2O)c(=O)n1`, the compound was classed as inactive in [13], in [14], in assay [15], in [16], in [1] and in assay [3]. In addition, the call in assay [4], in assay [11], in [5], in [6], in assay [12] and in assay [7] was inactive. The compound was called inactive in assay [8], in assay [9] and in assay [10]. Also, the AC50 in assay [17] was 77.3 µM (active).
On to `CCCCC(CC)C(=O)OCCOCCOCCOC(=O)C(CC)CCCC` (stereo not given), for which the result in [13], in assay [14], in [15], in assay [18], in assay [19] and in assay [16] was inactive. For the same compound, the call in [1], in assay [2], in assay [4], in assay [5], in [6] and in [12] was inactive. The compound was called inactive in assay [7], in [20], in assay [8], in [9] and in assay [10].
With `c1ccc(C(O[C@@H]2CCCN(CCc3ccc4c(c3)OCO4)C2)c2ccccc2)cc1`, the AC50 in assay [1] is 50 µM (active); in assay [2] it was 79.9 µM (active); in assay [4] it was 77.7 µM (active); in [5], 69.7 µM (active); in assay [6], 70 µM (active); in [8] it was 89.2 µM (active). The AC50 was 10.2 µM (active) in assay [9] and 83.9 µM (active) in assay [10]. Further, the call in assay [3] and in assay [7] was inactive.
Consider `COc1cc2c(c(OC)c1OC)-c1ccc(OC)c(=O)cc1[C@@H](NC(C)=O)CC2`, for which the call in assay [13], in [14], in assay [15], in assay [18], in assay [19] and in assay [16] was inactive. The call in assay [3], in assay [4], in assay [20], in [8] and in assay [9] was inactive. Also, the AC50 in [1] is 0.0799 µM (active); in [11] it was 17.8 nM (active); in [5] it was 0.0772 µM (active); in assay [6], 0.0477 µM (active); in assay [17], 0.0575 µM (active); in assay [12], 66.3 nM (active). The AC50 in assay [7] was 30.9 nM (active); in assay [10], 0.0797 µM (active).
`c1ccc2cc3ccccc3cc2c1`: the compound was called inactive in assay [1], in [2], in assay [3], in [4], in assay [5] and in assay [6]. In addition, the compound was classed as inactive in assay [12], in assay [7], in [8], in [9] and in [10].
